PubChem BioAssay (NCI)
“And” between values parts separate entries of the source, which are not always exact repeats. Equal entries are not always repeated. This is part of a sample that, as a whole, favours compounds with a hit. Of some 79,000 tested, about 15% had one in any assay. Some structures have more than one record in an assay (separate samples or runs), and their calls can disagree. The source made the active and inactive calls. No stated cut-off is given here; in the data, active means growth inhibition above about 70%; inactive means the rest.

What was measured:
[1] = NCI Yeast Anticancer Drug Screen. Data for the rad50 strain (AID 155);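 further: 0% = growth of vehicle-only cultures of the same strain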; details: S. cerevisiae rad50 strain growth inhibition, stronger effect = higher value
In short: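 Relative growth inhibition (compound vs vehicle) was measured in yeast with a defined repair-gene alteration.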

[2] = NCI Yeast Anticancer Drug Screen. Data for the mec2-1 strain (AID 157); details: S. cerevisiae mec2-1 strain, stronger effect = higher value
In short: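 mec2-1 yeast strain, carrying an alteration in DNA damage repair or cell cycle control, was exposed to compounds; growth inhibition was measured relative to vehicle-treated controls.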

[3] = NCI Yeast Anticancer Drug Screen. Data for the sgs1 mgt1 strain (AID 161);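 further: 0% = growth of cultures given vehicle only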; details: S. cerevisiae sgs1 mgt1 strain, stronger effect = higher value
In short: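 Growth of a repair-deficient yeast mutant was monitored after compound treatment and expressed as inhibition relative to vehicle-treated cultures.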

[4] = NCI Yeast Anticancer Drug Screen. Data for the cln2 rad14 strain (AID 165);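 further: 0% = growth equal to vehicle treated cultures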; details: S. cerevisiae cln2 rad14 strain, stronger effect = higher value
In short: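 Yeast carrying cln2 and rad14 alterations (cell cycle control and DNA damage repair) were exposed to compounds. Growth inhibition was measured against vehicle-treated controls.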

[5] = NCI Yeast Anticancer Drug Screen. Data for the bub3 strain (AID 167); details: S. cerevisiae bub3 mutant strain, stronger effect = higher value
In short: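 Screening used yeast with an engineered genetic alteration affecting cell cycle control. Compound-exposed cultures were compared with vehicle cultures, and reduced growth was taken as inhibition.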

[6] = NCI Yeast Anticancer Drug Screen. Data for the mlh1 rad18 strain (AID 175); details: S. cerevisiae mlh1 rad18 strain growth inhibition, stronger effect = higher value
In short: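 Growth inhibition of the yeast strain was measured after compound exposure and expressed relative to vehicle-treated controls. The strain carries defined defects in DNA damage repair.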

[7] = at 5.0 µM (retest, dose inferred, filed as 0.5)
[8] = at 50.0 µM (retest, dose inferred, filed as 5.0)

Measured: growth inhibition

CCc1cc2c(cc1C(C)=O)C(C)(C)CCC2
active: [1]; [8] 95% | [1]; at 50.0 µM 98.5% | [2]; [8] 97% | [2]; at 50.0 µM 98.7% | [3]; [8] 98% | [3]; at 50.0 µM 98.5% | [4]; [8] 97% | [4]; at 50.0 µM 93% | [5]; [8] 96% | [5]; at 50.0 µM 98.7% | [6]; [8] 98% | [6]; at 50.0 µM 98.7%
inactive: [1]; [7] 6% | [2]; [7] 2% | [3]; [7] 14% | [4]; [7] 11% | [5]; [7] -3% | [6]; [7] 9%

COc1c(O)cc2oc3cc(O)c(CC=C(C)C)c(O)c3c(=O)c2c1CC=C(C)C
inactive: [4]; [7] 51% and 42%
active: [1]; [7] 98% | [1]; [8] 89% | [1]; at 50.0 µM 86.8% and 87.2% | [2]; [7] 99% | [2]; [8] 91% and 93% | [2]; at 50.0 µM 89.2% and 90% | [3]; [7] 99% | [3]; [8] 89% | [3]; at 50.0 µM 90.3% and 89.4% | [4]; [8] 83% and 86% | [4]; at 50.0 µM 85.2% and 86.2% | [5]; [7] 98% | [5]; [8] 87% and 86% | [5]; at 50.0 µM 86.1% and 87% | [6]; [7] 99% and 98% | [6]; [8] 81% and 87% | [6]; at 50.0 µM 87.2%

CCCC1=CCCC1
inactive: [1]; [7] 2% | [1]; [8] 8% | [2]; [7] 2% | [2]; [8] -6% | [3]; [7] -1% | [3]; [8] 1% | [3]; at 50.0 µM 50.9% | [4]; [7] 0% | [4]; [8] 2% | [4]; at 50.0 µM 50% | [5]; [7] 1% | [5]; [8] 1% | [6]; [7] 0% | [6]; [8] 5% | [6]; at 50.0 µM 50.2%
active: [1]; at 50.0 µM 91.1% | [2]; at 50.0 µM 92.5% | [5]; at 50.0 µM 96.8%

c1ccc([P+](CCCCCCCC[P+](c2ccccc2)(c2ccccc2)c2ccccc2)(c2ccccc2)c2ccccc2)cc1
inactive: [1]; [7] 40% | [2]; [7] 39% | [3]; [7] 46% | [4]; [7] 30% | [5]; [7] 46%
active: [1]; [8] 98% | [1]; at 50.0 µM 88.5% | [2]; [8] 99% | [2]; at 50.0 µM 92% | [3]; [8] 98% | [3]; at 50.0 µM 90.9% | [4]; [8] 95% | [4]; at 50.0 µM 87.7% | [5]; [8] 98% | [5]; at 50.0 µM 91.1% | [6]; [7] 73% | [6]; [8] 97% | [6]; at 50.0 µM 89.8%

C[C@@H](O)[C@H]1CC[C@H]2[C@@H]3CCC4=C/C(=N/O)CC[C@]4(C)[C@H]3CC[C@]12C
inactive: [1]; [7] 36% | [1]; [8] 51% | [1]; at 50.0 µM 7.4% | [2]; [7] 15% | [2]; [8] 20% | [2]; at 50.0 µM 22.2% | [3]; [7] 44% | [3]; [8] -34% | [3]; at 50.0 µM 36.1% | [4]; [7] 16% | [4]; at 50.0 µM -0.05% | [5]; [7] -2% | [5]; [8] 61% | [6]; [7] 54% | [6]; [8] 68% | [6]; at 50.0 µM 36.1%
active: [4]; [8] 78% | [5]; at 50.0 µM 80.8%

COC1CC2CCC(C)[C@](O)(O2)C(=O)C(=O)N2CCCCC2C(=O)OC(C(C)CC2CCC(O)C(OC)C2)CC(=O)C(C)C=C(C)C(OC(=O)CN(C)C)C(OC)C(=O)C(C)CC(C)/C=C/C=C/C=C\1C (stereo not given in full)
active: [1]; [8] 97% | [1]; at 50.0 µM 89% | [2]; [8] 97% | [2]; at 50.0 µM 92.5% | [3]; [7] 97% | [3]; [8] 96% | [3]; at 50.0 µM 92% | [4]; [7] 95% | [4]; [8] 94% | [4]; at 50.0 µM 85.4% | [5]; [8] 98% | [5]; at 50.0 µM 91.7% | [6]; [7] 97% | [6]; [8] 96% | [6]; at 50.0 µM 89.8%
inactive: [1]; [7] 37% | [2]; [7] 46% | [5]; [7] 50%

O=c1[nH]c(=O)n(C2OC(CO)C(O)C2O)cc1F (stereo not given)
inactive: [1]; [7] 21% and 30% | [2]; [7] 42% and 39% | [4]; [7] 15% and 24% | [5]; [7] 5% and -1% | [6]; [7] 24% and 6%
65% (inactive) and 80% (active): [3]; [7]
active: [1]; [8] 96% and 95% | [1]; at 50.0 µM 96.2% and 93% | [2]; [8] 99% | [2]; at 50.0 µM 97.3% and 97.8% | [3]; [8] 98% | [3]; at 50.0 µM 97.8% and 96.1% | [4]; [8] 96% and 98% | [4]; at 50.0 µM 90.5% and 92.2% | [5]; [8] 98% and 97% | [5]; at 50.0 µM 96.3% and 90.2% | [6]; [8] 97% and 96% | [6]; at 50.0 µM 94.8% and 92.2%

Fc1cccc(CSC(=S)Nc2ccc(F)c(F)c2)c1
active: [1]; [8] 99% | [1]; at 50.0 µM 99.6% | [2]; [8] 99% | [2]; at 50.0 µM 99.8% | [3]; [8] 99% | [3]; at 50.0 µM 99.7% | [4]; [8] 91% | [4]; at 50.0 µM 99.5% | [5]; [8] 95% | [5]; at 50.0 µM 99.7% | [6]; [8] 99% | [6]; at 50.0 µM 99.7%
inactive: [1]; [7] 12% | [2]; [7] 13% | [3]; [7] 10% | [4]; [7] -2% | [5]; [7] -2% | [6]; [7] 8%

OC1CC2CCCC(C1)C2 (stereo not given)
active: [4]; at 50.0 µM 72.5%
inactive: [1]; [7] -2% | [1]; [8] 3% | [1]; at 50.0 µM -17.8% | [2]; [7] 4% | [2]; [8] 1% | [2]; at 50.0 µM 17.8% | [3]; [7] -2% | [3]; [8] 3% | [3]; at 50.0 µM -12.2% | [4]; [7] -5% | [4]; [8] -3% | [5]; [7] 0% | [5]; [8] -10% | [5]; at 50.0 µM -18.6% | [6]; [7] -1% | [6]; [8] -2% | [6]; at 50.0 µM -1.65%

COc1ccc(C2c3cc4c(cc3OC(NNC(N)=O)C2C)OCO4)cc1 (stereo not given)
active: [1]; [8] 96% | [1]; at 50.0 µM 84.5% | [2]; [8] 96% | [2]; at 50.0 µM 80.4% | [3]; [8] 96% | [3]; at 50.0 µM 87.8% | [4]; [8] 95% | [4]; at 50.0 µM 76% | [5]; [8] 99% | [5]; at 50.0 µM 85.8% | [6]; [8] 97% | [6]; at 50.0 µM 85.8%
inactive: [1]; [7] -1% | [2]; [7] -36% | [3]; [7] -38% | [4]; [7] -4% | [5]; [7] -34% | [6]; [7] 6%

CCCCCCCCCCCCCCCCCCOCC(O)CO (stereo not given)
inactive: [1]; [7] 0% | [1]; [8] -1% | [1]; at 50.0 µM 45.5% | [2]; [7] -2% | [2]; [8] -1% | [2]; at 50.0 µM 55.6% | [3]; [7] -1% | [3]; [8] -1% | [3]; at 50.0 µM 62.6% | [4]; [7] -1% | [4]; [8] -7% | [4]; at 50.0 µM 34.2% | [5]; [7] 2% | [5]; [8] -1% | [5]; at 50.0 µM 64.7% | [6]; [7] -3% | [6]; [8] -13% | [6]; at 50.0 µM 57%

O=[N+]([O-])c1ccc(OCCN(Cc2ccccc2)Cc2ccccc2)c([N+](=O)[O-])c1
active: [1]; [8] 70% | [1]; at 50.0 µM 71.5% | [5]; at 50.0 µM 71.5% | [6]; at 50.0 µM 74.8%
inactive: [1]; [7] 3% | [2]; [7] 3% | [2]; [8] 38% | [2]; at 50.0 µM 59.2% | [3]; [7] -11% | [3]; [8] 61% | [3]; at 50.0 µM 60.4% | [4]; [7] 4% | [4]; [8] 24% | [4]; at 50.0 µM 34.1% | [5]; [7] 3% | [5]; [8] 54% | [6]; [7] 5% | [6]; [8] 58%

O=C1C(CN(Cc2ccccc2)Cc2ccccc2)CCCC1CN(Cc1ccccc1)Cc1ccccc1 (stereo not given)
90.6% (active) and -1.45% (inactive): [1]; at 50.0 µM
83.2% (active) and 21.4% (inactive): [5]; at 50.0 µM
80.8% (active) and 14.2% (inactive): [6]; at 50.0 µM
inactive: [1]; [7] 4% | [1]; [8] 17% | [2]; [7] -3% | [2]; [8] 22% | [3]; [7] 4% | [3]; [8] 46% | [4]; [7] -20% | [4]; [8] 7% | [4]; at 50.0 µM 23.6% and 67.8% | [5]; [7] -16% | [5]; [8] 47% | [6]; [7] -3% | [6]; [8] 58%
72.7% (active) and 21.9% (inactive): [3]; at 50.0 µM
73% (active) and 25.6% (inactive): [2]; at 50.0 µM

COc1ccc2c(c1)c[n+](C)c1c3cc(OC)c(OC)cc3ccc21
inactive: [1]; [7] 17% | [1]; [8] 23% | [1]; at 50.0 µM 5.2% and 37.6% | [2]; [7] 23% | [2]; [8] 20% | [2]; at 50.0 µM 2.8% and 35.4% | [3]; [7] -21% | [3]; [8] 47% | [3]; at 50.0 µM 43.2% and 48.9% | [4]; [7] -12% | [4]; [8] -8% | [4]; at 50.0 µM 34.6% and 13.8% | [5]; [7] 8% | [5]; [8] 61% | [5]; at 50.0 µM 25.9% and 19.1% | [6]; [7] 16% | [6]; [8] 19% | [6]; at 50.0 µM -19.9% and 32.5%

CCOP(=O)(OCC)C(C)(CC)NC(=O)C(C(F)(F)F)C(F)(F)F (stereo not given)
inactive: [1]; [7] 21% | [1]; [8] 21% | [1]; at 50.0 µM -5.45% and 2.5% | [2]; [7] 23% | [2]; [8] 13% | [2]; at 50.0 µM -14.8% and 4% | [3]; [7] 16% | [3]; [8] 13% | [3]; at 50.0 µM -8.75% and -2.6% | [4]; [7] 18% | [4]; [8] 24% | [4]; at 50.0 µM 5.65% and -1.65% | [5]; [7] 20% | [5]; [8] 19% | [5]; at 50.0 µM -4.95% and -8.05% | [6]; [7] 23% | [6]; [8] 18% | [6]; at 50.0 µM 8.65% and -16.8%
